The text below walks through data of publication PMC5700166.

Test in all cases: protein-binding microarray (PBM); PBM: ~300 nM protein, 6 mM HEPES pH 7.8, 80 mM KCl, 0.5 mM EDTA, 0.5 mM EGTA, 6% glycerol, 35 ng/ul poly-dIdC, 1% milk, 1 h, room temperature; Ap Aiptasia and Nv Nematostella (sea anemones) / Co Capsaspora / Aq Amphimedon (sponge) / Dm Drosophila / Hu human; RHD is the Rel homology domain; high values mean tight binding
Holding throughout (settings): dsDNA, one strand shown

One test addresses T1, GST-Ap-NF-kB RHD (Exaiptasia pallida (Aiptasia), UniProt A0A913YAJ5 2-422).
T1 sequence: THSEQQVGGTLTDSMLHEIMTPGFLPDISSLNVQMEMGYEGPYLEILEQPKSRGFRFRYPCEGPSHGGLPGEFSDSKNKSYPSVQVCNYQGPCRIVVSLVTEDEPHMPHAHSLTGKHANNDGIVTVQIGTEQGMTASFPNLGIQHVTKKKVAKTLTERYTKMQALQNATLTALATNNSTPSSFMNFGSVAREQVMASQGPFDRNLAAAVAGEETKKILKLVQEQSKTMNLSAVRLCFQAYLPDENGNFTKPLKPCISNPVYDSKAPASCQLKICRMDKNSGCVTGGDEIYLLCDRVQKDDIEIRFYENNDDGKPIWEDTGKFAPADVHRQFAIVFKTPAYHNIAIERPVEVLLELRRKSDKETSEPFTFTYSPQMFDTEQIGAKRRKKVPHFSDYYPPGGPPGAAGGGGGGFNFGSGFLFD

Test [1] addresses T2, GST-Nv-NF-kB (Cys allele) (Nematostella vectensis, UniProt E5G601 2-411).
T2 sequence: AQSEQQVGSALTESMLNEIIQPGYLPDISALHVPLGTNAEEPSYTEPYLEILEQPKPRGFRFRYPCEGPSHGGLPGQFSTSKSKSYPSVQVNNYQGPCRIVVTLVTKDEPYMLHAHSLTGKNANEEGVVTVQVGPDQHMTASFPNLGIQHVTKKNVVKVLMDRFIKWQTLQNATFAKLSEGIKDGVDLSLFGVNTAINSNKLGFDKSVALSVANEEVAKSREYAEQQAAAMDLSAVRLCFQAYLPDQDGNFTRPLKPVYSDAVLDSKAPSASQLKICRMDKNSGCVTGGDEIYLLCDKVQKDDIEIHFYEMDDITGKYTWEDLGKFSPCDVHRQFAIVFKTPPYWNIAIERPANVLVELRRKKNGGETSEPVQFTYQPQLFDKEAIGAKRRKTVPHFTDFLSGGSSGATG

Test [2] concerns the target T3, GST-Nv-NF-kB (Ser allele) (Nematostella vectensis, UniProt A7UNT2 2-411).
T3 sequence: T2 sequence with Q21R, C66S, S207N, E215Q, V217A, E225K, A268E, D399E

The target of another test is T4, GST-Co-NF-kB (Capsaspora owczarzaki, UniProt F1ARL5 200-546).
T4 sequence: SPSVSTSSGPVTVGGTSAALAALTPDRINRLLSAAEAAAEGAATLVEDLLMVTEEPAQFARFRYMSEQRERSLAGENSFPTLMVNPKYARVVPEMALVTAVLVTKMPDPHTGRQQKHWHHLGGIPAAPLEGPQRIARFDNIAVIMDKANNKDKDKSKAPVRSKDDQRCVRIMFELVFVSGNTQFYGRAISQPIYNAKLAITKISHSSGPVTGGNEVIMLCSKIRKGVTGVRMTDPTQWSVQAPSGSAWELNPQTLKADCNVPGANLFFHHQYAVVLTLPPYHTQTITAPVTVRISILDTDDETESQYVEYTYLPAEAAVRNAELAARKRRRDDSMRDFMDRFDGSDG

A further test has as its target T5, GST-Dm-Relish (Drosophila melanogaster, UniProt Q94527 99-473).
T5 sequence: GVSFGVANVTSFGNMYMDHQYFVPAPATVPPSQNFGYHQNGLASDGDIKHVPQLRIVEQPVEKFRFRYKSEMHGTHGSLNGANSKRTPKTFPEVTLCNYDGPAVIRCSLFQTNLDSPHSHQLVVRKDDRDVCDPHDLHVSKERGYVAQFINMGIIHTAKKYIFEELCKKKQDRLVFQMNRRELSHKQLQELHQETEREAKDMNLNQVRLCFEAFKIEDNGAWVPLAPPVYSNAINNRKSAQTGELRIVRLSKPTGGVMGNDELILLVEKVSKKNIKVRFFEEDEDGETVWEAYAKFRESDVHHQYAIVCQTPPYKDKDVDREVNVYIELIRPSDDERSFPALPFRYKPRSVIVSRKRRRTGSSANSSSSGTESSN

A further test has as its target T6, GST-Aq-NF-kB (Amphimedon queenslandica, UniProt A9Y5G7 2-389).
T6 sequence: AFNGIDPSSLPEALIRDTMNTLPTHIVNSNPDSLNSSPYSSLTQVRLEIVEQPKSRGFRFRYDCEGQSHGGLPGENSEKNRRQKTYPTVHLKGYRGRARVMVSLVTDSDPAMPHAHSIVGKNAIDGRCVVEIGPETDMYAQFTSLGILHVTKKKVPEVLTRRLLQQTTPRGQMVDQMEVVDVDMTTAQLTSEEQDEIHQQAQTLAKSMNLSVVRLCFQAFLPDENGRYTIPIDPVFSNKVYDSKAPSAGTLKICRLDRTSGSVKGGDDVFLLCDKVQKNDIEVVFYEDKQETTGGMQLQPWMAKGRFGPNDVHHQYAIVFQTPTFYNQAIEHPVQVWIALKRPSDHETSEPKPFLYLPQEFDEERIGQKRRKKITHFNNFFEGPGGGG

For a further test, the target named is GST-Hu-p50 (Homo sapiens, UniProt P19838 7-356).
Chain of GST-Hu-p50 (P19838 7-356): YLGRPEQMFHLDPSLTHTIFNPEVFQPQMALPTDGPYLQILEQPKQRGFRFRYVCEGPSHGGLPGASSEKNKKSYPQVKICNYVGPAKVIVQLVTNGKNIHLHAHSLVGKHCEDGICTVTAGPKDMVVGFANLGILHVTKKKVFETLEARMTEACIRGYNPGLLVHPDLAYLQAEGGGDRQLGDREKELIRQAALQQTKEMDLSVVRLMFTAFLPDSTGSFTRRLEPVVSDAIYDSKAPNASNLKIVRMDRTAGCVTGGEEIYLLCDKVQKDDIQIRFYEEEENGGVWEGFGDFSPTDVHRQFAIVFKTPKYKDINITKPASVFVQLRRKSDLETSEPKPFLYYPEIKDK

Positions count from the first letter of the chain named.

Turning to “CCGATTAACATCAAAAATCCCAGTGATGTTAATCGGGTCTTGATTCGCTTGACGCTGCTG”, the binding signal worked out at 3.43 z-score with GST-Ap-NF-kB RHD; 3.35 z-score in test [1]; 2.65 z-score in test [2]; 2.44 z-score in the test with GST-Co-NF-kB; 7.35 z-score with GST-Dm-Relish; 3.8 z-score with GST-Aq-NF-kB. The binding signal with GST-Hu-p50 stood at 3.5 z-score.

In the case of “CCGATTAACATCACGGTTTTCCCTGATGTTAATCGGGTCTTGATTCGCTTGACGCTGCTG”, the binding signal in the test with GST-Ap-NF-kB RHD was 3.99 z-score; in test [1], 5.02 z-score; in test [2], 6.45 z-score; in the test with GST-Co-NF-kB it was 4.63 z-score; with GST-Dm-Relish it was 4.43 z-score; with GST-Aq-NF-kB, 5.43 z-score. This sequence returned a binding signal with GST-Hu-p50 of 3.91 z-score.

As to “CCGATTAACATCACCATTTCCCCTGATGTTAATCGGGTCTTGATTCGCTTGACGCTGCTG”, the binding signal with GST-Ap-NF-kB RHD was determined as 5.75 z-score; in test [1], 6.95 z-score; in test [2], 9.62 z-score; with GST-Co-NF-kB, 6.17 z-score; with GST-Dm-Relish, 2.11 z-score; in the test with GST-Aq-NF-kB, 4.32 z-score. The binding signal in the test with GST-Hu-p50 is 5.3 z-score.

On to “CCGATTAACATCAAAGTCTCCCCTGATGTTAATCGGGTCTTGATTCGCTTGACGCTGCTG”, for which the binding signal in the test with GST-Ap-NF-kB RHD is 5.38 z-score; in test [1] it was 4.52 z-score; in test [2], 5.65 z-score; with GST-Co-NF-kB it was 7.88 z-score; with GST-Dm-Relish, 1.57 z-score; in the test with GST-Aq-NF-kB it was 3.98 z-score. Further, in the test with GST-Hu-p50, the binding signal came to 3.28 z-score.

In the case of “CCGATTAACATCAGGGGAATGCATGATGTTAATCGGGTCTTGATTCGCTTGACGCTGCTG”, the binding signal was found to be 5.82 z-score in the test with GST-Ap-NF-kB RHD; 7.06 z-score in test [1]; 7.76 z-score in test [2]; 5.53 z-score with GST-Co-NF-kB; 3.2 z-score with GST-Dm-Relish; 4.86 z-score in the test with GST-Aq-NF-kB. For the same sequence, the binding signal in the test with GST-Hu-p50 is 5.41 z-score.

Regarding “CCGATTAACATCAGGGGCAGTACTGATGTTAATCGGGTCTTGATTCGCTTGACGCTGCTG”, the binding signal in the test with GST-Ap-NF-kB RHD was 2.61 z-score; in test [1], 1.84 z-score; in test [2], 1.28 z-score; with GST-Co-NF-kB, 1.64 z-score; in the test with GST-Dm-Relish it was 3.44 z-score; with GST-Aq-NF-kB it was 4.35 z-score. For the same sequence, in the test with GST-Hu-p50, the binding signal turned out to be 2.94 z-score.

As for “CCGATTAACATCAGGGAACCACCTGATGTTAATCGGGTCTTGATTCGCTTGACGCTGCTG”, the binding signal turned out to be 6.9 z-score in the test with GST-Ap-NF-kB RHD; 5.68 z-score in test [1]; 4.58 z-score in test [2]; 1.22 z-score with GST-Co-NF-kB; 9.5 z-score with GST-Dm-Relish; 6.96 z-score in the test with GST-Aq-NF-kB. In the test with GST-Hu-p50, this sequence displayed a binding signal of 5.71 z-score.

Take “CCGATTAACATCAGAATTCCCCCTGATGTTAATCGGGTCTTGATTCGCTTGACGCTGCTG”: the binding signal with GST-Ap-NF-kB RHD was found to be 10.1 z-score; in test [1], 11.8 z-score; in test [2], 11.7 z-score; in the test with GST-Co-NF-kB, 10.8 z-score; with GST-Dm-Relish it was 8.22 z-score; in the test with GST-Aq-NF-kB, 8.47 z-score. The sequence further showed a binding signal in the test with GST-Hu-p50 of 8.34 z-score.

“CCGATTAACATCACGAATTTCCCTGATGTTAATCGGGTCTTGATTCGCTTGACGCTGCTG”: the binding signal with GST-Ap-NF-kB RHD was 4.28 z-score; in test [1] it was 5.72 z-score; in test [2], 6.67 z-score; in the test with GST-Co-NF-kB, 4.33 z-score; with GST-Dm-Relish it was 2.13 z-score; in the test with GST-Aq-NF-kB, 5.22 z-score. In the test with GST-Hu-p50, this sequence showed a binding signal of 4.46 z-score.

Consider “CCGATTAACATCAGGGCCTCCCCTGATGTTAATCGGGTCTTGATTCGCTTGACGCTGCTG”, for which the binding signal was 6.07 z-score with GST-Ap-NF-kB RHD; 4.43 z-score in test [1]; 3.22 z-score in test [2]; 2.08 z-score with GST-Co-NF-kB; 7.13 z-score with GST-Dm-Relish; 6.75 z-score with GST-Aq-NF-kB. Moreover, the binding signal in the test with GST-Hu-p50 came out at 3.91 z-score.

Regarding “CCGATTAACATCAAAATCCCCCGTGATGTTAATCGGGTCTTGATTCGCTTGACGCTGCTG”, the binding signal in the test with GST-Ap-NF-kB RHD was 9.02 z-score; in test [1], 9.33 z-score; in test [2], 10.1 z-score; in the test with GST-Co-NF-kB it was 8.56 z-score; in the test with GST-Dm-Relish, 9.89 z-score; with GST-Aq-NF-kB, 7.76 z-score. This sequence had a binding signal with GST-Hu-p50 of 8.02 z-score.

Regarding “CCGATTAACATCAAATTTCCCTATGATGTTAATCGGGTCTTGATTCGCTTGACGCTGCTG”, the binding signal is 4.13 z-score in the test with GST-Ap-NF-kB RHD; 6.5 z-score in test [1]; 6.37 z-score in test [2]; 3.02 z-score with GST-Co-NF-kB; 2.55 z-score with GST-Dm-Relish; 6.3 z-score in the test with GST-Aq-NF-kB. The sequence further registered a binding signal in the test with GST-Hu-p50 of 5.04 z-score.
